# Shown is part of a subset that was picked to be rich in hits.
# D1 allo mod = allosteric modulators of human D1 dopamine receptor | P21728 | HEK293 D1, CRE-luciferase, dopamine EC30 potentiation; actives deviate in either direction | B-score at 10 µM | 58,000 tested, 5.9% active | AID 641;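 active means luminescence count or its row- and column-corrected plate score outside the 99.7% band of the plate's sample wells, on either side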
# BAP1 inh = human BAP1 deubiquitinase inhibition | Q92560 | recombinant BAP1, Ub-AMC hydrolysis fluorescence kinetic; active compounds read low | calls only at 20 µM | 72,000 tested, 0.48% active;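 active means activity remaining at or below 50% of control, provided the compound also passes the data quality filters; inactive means the rest, including low values that fail the filters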;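 further: 100% = DMSO wells rate and 0% = substrate alone blank rate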
# Target sequence (Q92560 whole entry, looked up): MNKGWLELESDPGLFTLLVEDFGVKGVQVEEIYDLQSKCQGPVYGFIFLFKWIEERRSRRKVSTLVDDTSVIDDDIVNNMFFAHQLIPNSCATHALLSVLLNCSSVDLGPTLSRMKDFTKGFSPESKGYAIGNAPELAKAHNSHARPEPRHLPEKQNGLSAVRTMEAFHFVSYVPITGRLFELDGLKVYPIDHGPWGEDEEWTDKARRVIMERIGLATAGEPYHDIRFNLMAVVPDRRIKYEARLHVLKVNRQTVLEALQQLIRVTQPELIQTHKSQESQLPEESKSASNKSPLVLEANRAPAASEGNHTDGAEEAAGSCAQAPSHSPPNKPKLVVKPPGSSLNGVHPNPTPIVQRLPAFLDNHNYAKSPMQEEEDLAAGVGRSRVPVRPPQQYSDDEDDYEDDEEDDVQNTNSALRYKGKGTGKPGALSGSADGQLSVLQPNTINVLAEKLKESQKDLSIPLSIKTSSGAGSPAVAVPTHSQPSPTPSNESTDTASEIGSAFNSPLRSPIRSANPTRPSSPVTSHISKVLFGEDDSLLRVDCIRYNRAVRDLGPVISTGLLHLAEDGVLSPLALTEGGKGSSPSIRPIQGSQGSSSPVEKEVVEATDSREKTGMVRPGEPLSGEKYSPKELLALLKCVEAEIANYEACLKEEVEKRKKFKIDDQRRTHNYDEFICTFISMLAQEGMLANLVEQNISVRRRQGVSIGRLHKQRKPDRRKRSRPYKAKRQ
# DAT uptake mod = modulates human dopamine transporter uptake under cocaine; B-score at 10 µM; LLC-PK1 hDAT cells, [14C]-dopamine uptake with cocaine IC80; actives deviate in either direction; 110,000 tested, 1.3% active;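 active means Z score or B-score, a plate-position-corrected score, falls beyond the plate's 99.7% confidence bounds, in either direction; inactive means both scores lie inside the 99.7% bounds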;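 further: scored against the spread of the other compound wells on the same plate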
# D1 mod confirm = D1 receptor (human) allosteric modulation, confirmed. 2,200 tested, 88% active. HEK293 D1 CRE-luciferase, dopamine EC30 potentiation; active compounds read high. shares compounds with D1 allo mod. AID 642. luminescence at 10 µM;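 active means luminescence in either of two replicates above the same-plate mean plus 3 SD of the low-dose dopamine control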
# D1 ag no DA = D1 (human) signaling in absence of dopamine. shares compounds with D1 allo mod. HEK293 D1 CRE-luciferase, luminescence, no dopamine; active compounds read high. luminescence at 10 µM. 1,900 tested, 0.8% active. AID 646; in the data active means luminescence above about 3900
# Isoprot counter = isoproterenol response counter-screen activity for D1 modulators | shares compounds with D1 allo mod | AID 647 | HEK293 D1 CRE-luciferase, isoproterenol EC30 counter-screen; active compounds read high | luminescence at 10 µM | 2,200 tested, 63% active;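 active means luminescence in either replicate above plate mean of wells with a partly effective reference agonist dose plus 3 SD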;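 further: isoproterenol raises cAMP through native beta-adrenoceptor Gs so signal bypasses D1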
# The depositor's hits bear a star; i = inactive; . = not tested or not shown.
SMILES,D1 allo mod,BAP1 inh,DAT uptake mod,D1 mod confirm,D1 ag no DA,Isoprot counter
Cc1ccccc1OCC1CN(CN2CCOCC2)C(=O)O1 (centres undefined),-0.267,i,-0.0465,.,.,.
O=c1[nH]c2c(s1)C(c1ccccc1)C1C3CCC(C3)C1S2 (centres undefined),16.8*,.,-0.0299,21364*,.,4164*
COc1ccc(CN2CCCCC2C(=O)Nc2ccc(OC)c(OC)c2)cc1OC (centres undefined),7.19*,i,0.0215,14900*,1604,3784*
CCOc1ccc(NC(=O)c2cccc(Cl)c2)c([N+](=O)[O-])c1,.,i,.,.,.,.
Cc1nc2oc3c(NCC4CCCO4)ncnc3c2c2c1COC(C)(C)C2 (centres undefined),6.41*,i,2.15,9548*,.,2624
CC1CCN(C(=S)c2ccc3c(c2)OCO3)CC1,.,.,0.0646,.,.,.
Cc1ccc2nc(SCC(=O)c3ccc(Cl)cc3)[nH]c2c1,.,i,.,.,.,.
c1ccc(-c2nc3nc4ccccc4nc3n2Cc2ccco2)cc1,-0.496,i,-1.74,.,.,.
Clc1ccc(Cn2c(N=Cc3ccc4c(c3)OCO4)nc3ccccc32)cc1,.,i,.,.,.,.
Cc1ccc(CNc2nc3ccccc3n3nnnc23)cc1,3.4*,i,0.226,15516*,1588,3060
CCOC(=O)C1=C(C)N(CC)C(=O)NC1c1ccccc1[N+](=O)[O-] (centres undefined),.,i,.,.,.,.
Cc1ccccc1CSc1nc2n(n1)C(c1cccs1)C1=C(CCCC1=O)N2 (centres undefined),.,i,0.679,.,.,.
CC(C)Oc1cccc(C(=O)Nc2ccc(Cl)c(-c3nc4ncccc4o3)c2)c1,.,i,.,.,.,.
CCCc1nc2oc3c(NCCOCCO)ncnc3c2c2c1COC(C)(C)C2,13.7*,i,1.35,18640*,.,3792*
Nc1[nH]nc2nc(N3CCOCC3)nc(-c3ccccc3)c12,9.8*,.,2.04,13488*,.,3584*
Cc1ccccc1C(=NS(=O)(=O)c1ccc(Br)cc1)Nc1ccccc1,.,i,.,.,.,.
CC(C)Cc1cc(C(=O)Nc2ccc(F)cc2F)no1,-1.55,i,0.073,.,.,.
CS(=O)(=O)c1ccc(-c2nn[nH]n2)cc1,-0.623,i,0.536,.,.,.
Cc1cc(C(F)(F)F)nn1CC(=O)Nc1ccc([N+](=O)[O-])cc1Cl,.,i,.,.,.,.
CCSc1nc2ccccc2n1Cc1nc(N)nc(N(C)C)n1,5.18*,i,0.621,10584*,.,2828*
CCOc1ccc(CC(=O)Nc2c(C(N)=O)oc3ccccc23)cc1OCC,4.51*,i,-1,7352*,1544,3564
O=C1CCCN1c1ccc(S(=O)(=O)NCCOc2ccccc2)cc1,.,.,-0.457,.,.,.
CCOC(=O)CC(=O)Nc1ccc(C(=O)OCC)cc1,4.54*,i,-0.414,6944,1692,2496
O=S(=O)(c1ccc(Br)c2nsnc12)N1CCC(Cc2ccccc2)CC1,.,i,.,.,.,.
CC(NC(=O)c1ccccc1)C1CC2CCC1C2 (centres undefined),.,i,.,.,.,.
SMILES,D1 allo mod,BAP1 inh,DAT uptake mod,D1 mod confirm,D1 ag no DA,Isoprot counter
COc1ccc(C(=O)Nc2ccc(-c3nc4ncccc4o3)cc2)cc1OC,.,i,.,.,.,.
CCOC(=O)c1nn2c(C(F)(F)F)cc(-c3ccc(Br)cc3)nc2c1Cl,.,i,.,.,.,.
COC(=O)c1c(NC(=O)COc2cc(C)c(Cl)c(C)c2)sc2c1CCC(C)C2 (centres undefined),.,i,.,.,.,.
CCOC(=O)Nc1ccc2c(c1)N(C(=O)CCN1CCOCC1)c1ccccc1S2,4.82*,i,0.779,10492*,1592,3852*
COC(=O)Nc1ccc(NC(C)=O)cc1,-0.5,i,0.13,.,.,.
COC(=O)Nc1ccc2c(c1)N(C(=O)CCN1CCOCC1)c1ccccc1S2,4.3*,i,0.301,8120*,1920,3060
CC(C)n1c(SCC(=O)N2CCCc3ccccc32)nc2c1c(=O)n(C)c(=O)n2C,.,i,.,.,.,.
CCc1ccc(Nc2ncc3c(n2)CC(c2ccc(OC)cc2)CC3=O)cc1 (centres undefined),.,.,0.132,.,.,.
CC(C)Sc1oc(-c2ccco2)nc1S(=O)(=O)c1ccccc1,6.47*,.,0.0562,19332*,1752,3968*
Cc1cccc2cc(CN(CC3CCCO3)C(=O)NC3CCCCC3)c(=O)[nH]c12 (centres undefined),0.682,i,0.652,.,.,.
Cc1oc2cc(OCc3ccc(Cl)cc3)ccc2c(=O)c1Oc1ccccc1,.,i,.,.,.,.
CCOc1ccc2c(C)c(CC)c(=O)oc2c1I,.,i,.,.,.,.
CC(=O)c1ccc(-c2nc3ccccc3n2C)o1,0.0586,.,-0.414,.,.,.
O=C(Nc1cccnc1)c1ccc(-c2cccc([N+](=O)[O-])c2)o1,.,i,.,.,.,.
COc1ccc(NS(=O)(=O)c2cc(C(=O)Nc3ccc(Br)cc3)ccc2Br)cc1,.,i,.,.,.,.
CCOC(=O)c1c(-c2ccccc2)oc2c1cc(OC(=O)c1ccc(S(=O)(=O)N3CCOCC3)cc1)c1ccccc12,.,i,.,.,.,.
Cc1nc(C)c(-c2csc(NCc3ccccc3)n2)s1,0.341,i,1.19,.,.,.
COc1cc(C(=O)N2CC(=O)Nc3ccc(Br)cc3C2c2ccccc2Cl)cc(OC)c1OC (centres undefined),.,i,.,.,.,.
CNc1nnc(Cl)c2ccccc12,.,i,.,.,.,.
COc1ccc(C2=NOC(C(=O)Nc3ccc(C(C)=O)cc3)C2)cc1OC (centres undefined),4.97*,i,1.78,8288*,.,2792*
c1ccc2c(c1)nc(Nc1ccc3c(c1)OCO3)c1nnnn12,8.56*,i,0.371,10812*,1496,3840*
COc1cccc(C(=O)Nc2c3c(nn2-c2ccc(Oc4ccccc4)cc2)CSC3)c1OC,.,i,.,.,.,.
COc1ccc(Nc2nc(N)nc(C(F)(F)F)n2)c(OC)c1,4.24*,i,-0.172,11048*,1732,2984*
CCc1cccc(C)c1-n1nnnc1C(C)(C)N(C)C,.,i,.,.,.,.
Fc1ccc(-c2nc(-c3ccccc3)c3ccccn23)cc1,.,i,.,.,.,.
SMILES,D1 allo mod,BAP1 inh,DAT uptake mod,D1 mod confirm,D1 ag no DA,Isoprot counter
CCN(CC)CCP(=O)(c1ccccc1)c1ccccc1,.,.,0.0427,.,.,.
COc1ccc(C(=O)NC2=C(C#N)CCC2)cc1OC,12.9*,.,0.108,12668*,.,2924*
Cc1ccc(C)n1NC(=O)c1ccc(Cl)cc1,.,.,-0.65,.,.,.
CCNc1nc(NC(C)(C)C)nc(N(CC)n2cnnc2)n1,2.72*,i,0.848,8308*,1680,3080
c1ccc(-c2nc(NCc3cccnc3)c3ccccc3n2)cc1,.,.,0.32,.,.,.
O=S(=O)(c1ccc(SCCO)nc1)N1CCCC1,-1.03,.,-0.485,.,.,.
CCOc1ccccc1C(=O)N1CCN(c2cccc(Cl)c2)CC1,5.55*,i,-1.47,10528*,2016,3608*
CC1CCc2c(C(=O)NCC3CCCO3)csc2C1 (centres undefined),-0.0422,i,-0.0179,.,.,.

# High-throughput results from PubChem BioAssay.
